Data reported in the supplement of paper PMC12494721.
Counter-ions that a name gives are not always drawn.

How the values were obtained:
Conditions in all cases: incubation time: 27 h, anaerobic, 37 °C;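 for the amine columns active = adjusted P below 0.05 in both replicates with a change the same way and a mean fold change under 0.8 or over 1.25; inactive = the rest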
[1] = system: Clostridium sporogenes DSM 1664; test: growth (OD595) fold change vs plate DMSO controls (fold change (ratio)); higher = more growth
In short: (§1)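 The measure reported is growth, taken as fold change against the median of DMSO controls on the same plate. Anaerobic mGAM cultures in 96-well plates (27 h, 37 °C) were read at 595 nm, blank-subtracted, corrected for compound background using 20 µM compound solutions in water, and multiplied by a calibration factor of 5 to give OD. Any fold change above 1.5 became NA, and 2 biological replicates were averaged.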

Escherichia coli IAI1 [2] = test: as above
In short: as §1

[3] = system: Klebsiella aerogenes DSM 30053; test: as above
In short: as §1

[4] = system: Ruminococcus gnavus DSM 108212; test: as above
In short: as §1

[5] = system: Klebsiella aerogenes DSM 30053; test: fold change of Histamine concentration vs plate DMSO controls (fold change (ratio)); higher = more amine produced, active = hit call of the paper (significant change in both replicates, either direction)
In short: (§2)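 Anaerobic mGAM cultures of four gut bacterial strains were grown at 37 °C for 27 h in 80 µL wells, starting at OD 0.1 before 1:1 dilution. Compounds were at 20 µM final (sweeteners 50 µM). Whole cultures were extracted with cold acetonitrile/methanol containing 0.1% formic acid and centrifuged. Amines were quantified by LC–triple-quadrupole MS (dynamic MRM) against external calibration curves and drift-corrected within batch. Each value is the fold change versus plate DMSO controls, averaged over 2 biological replicates.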

[6] = system: Clostridium sporogenes DSM 1664; test: fold change of Tryptamine concentration vs plate DMSO controls (fold change (ratio)); higher = more amine produced, active = hit call of the paper (significant change in both replicates, either direction)
In short: as §2

[7] = system: Ruminococcus gnavus DSM 108212; test: as above
In short: as §2

Escherichia coli IAI1 [8] = test: fold change of Putrescine concentration vs plate DMSO controls (fold change (ratio)); higher = more amine produced, active = hit call of the paper (significant change in both replicates, either direction)
In short: as §2

[9] = system: Klebsiella aerogenes DSM 30053; test: as above
In short: as §2

Escherichia coli IAI1 [10] = test: fold change of Cadaverine concentration vs plate DMSO controls (fold change (ratio)); higher = more amine produced, active = hit call of the paper (significant change in both replicates, either direction)
In short: as §2

[11] = system: Klebsiella aerogenes DSM 30053; test: as above
In short: as §2

[12] = system: Ruminococcus gnavus DSM 108212; test: fold change of 2-Phenylethylamine concentration vs plate DMSO controls (fold change (ratio)); higher = more amine produced, active = hit call of the paper (significant change in both replicates, either direction)
In short: as §2

Row | Compound | growth [1] | growth (Escherichia coli IAI1 [2]) | growth [3] | growth [4] | fold change of Histamine concentration [5] | fold change of Tryptamine concentration [6] | fold change of Tryptamine concentration [7] | fold change of Putrescine concentration (Escherichia coli IAI1 [8]) | fold change of Putrescine concentration [9] | fold change of Cadaverine concentration (Escherichia coli IAI1 [10]) | fold change of Cadaverine concentration [11] | fold change of 2-Phenylethylamine concentration [12]
1 | NNC(=O)c1ccncc1 [Isoniazid] (20 µM) | 1.22 | 1.01 | 0.936 | 0.727 | 1.03 (inactive) | 1.05 (inactive) | 0.851 (inactive) | 1.03 (inactive) | 0.991 (inactive) | 1.01 (inactive) | 0.988 (inactive) | 0.844 (inactive)
2 | C1CCC(C(CC2CCCCN2)C2CCCCC2)CC1 (stereo not drawn) [Perhexiline maleate] (20 µM) | 1.14 | 1 | 1 | 0.952 | 0.983 (inactive) | 1.03 (inactive) | 0.771 (active) | 1.05 (inactive) | 1.01 (inactive) | 1.05 (inactive) | 1 (inactive) | 0.892 (inactive)
3 | OC[C@H]1O[C@@H](c2ccc(Cl)c(Cc3ccc(O[C@H]4CCOC4)cc3)c2)[C@H](O)[C@@H](O)[C@@H]1O [Empagliflozin] (20 µM) | 1.04 | 1 | 1 | 0.989 | 0.998 (inactive) | 1.05 (inactive) | 0.872 (inactive) | 1.02 (inactive) | 0.986 (inactive) | 1.02 (inactive) | 0.974 (inactive) | 0.83 (inactive)
4 | COC(=O)N/N=C/c1c[n+]([O-])c2ccccc2[n+]1[O-] [Carbadox] (20 µM) | 0.00259 | 0.0346 | 0.0738 | 0.0392 | 0.0834 (active) | 0.00903 (active) | 0.0355 (active) | 0.388 (active) | 0.377 (active) | 0.187 (active) | 0.983 (inactive) | 0.0387 (active)
5 | C[C@]12CCC(=O)C=C1CC[C@@H]1[C@@H]2C(=O)C[C@@]2(C)[C@H]1CC[C@]2(O)C(=O)CO [Cortisone] (20 µM) | 1.15 | 0.978 | 1 | 1.23 | 0.991 (inactive) | 0.974 (inactive) | 1.01 (inactive) | 1 (inactive) | 1 (inactive) | 0.994 (inactive) | 1.01 (inactive) | 1.03 (inactive)
6 | C[C@H](CCC(=O)O)[C@H]1CC[C@H]2[C@@H]3[C@H](O)C[C@@H]4C[C@H](O)CC[C@]4(C)[C@H]3CC[C@]12C [Chenodiol] (20 µM) | 1.06 | 0.995 | 1.02 | 1.01 | 1 (inactive) | 1.03 (inactive) | 1.03 (inactive) | 1 (inactive) | 0.999 (inactive) | 1.04 (inactive) | 1.02 (inactive) | 0.994 (inactive)
7 | CN(C)c1ccc(O)c2c1C[C@H]1C[C@H]3[C@H](N(C)C)C(=O)C(C(N)=O)=C(O)[C@@]3(O)C(=O)C1=C2O [Minocycline hydrochloride] (20 µM) | 0.0113 | 0.0671 | 0.394 | 0.158 | 0.996 (inactive) | 0.0198 (active) | 0.14 (active) | 0.287 (active) | 0.866 (inactive) | 0.278 (active) | 0.681 (active) | 0.142 (active)
8 | CC(C)[N+](C)(CCOC(=O)C1c2ccccc2Oc2ccccc21)C(C)C [Propantheline bromide] (20 µM) | 1.03 | 0.986 | 1 | 0.994 | 1 (inactive) | 0.971 (inactive) | 0.96 (inactive) | 1.02 (inactive) | 0.992 (inactive) | 1.01 (inactive) | 0.996 (inactive) | 0.963 (inactive)
9 | COc1ccc2c(c1)c(CC(=O)O)c(C)n2C(=O)c1ccc(Cl)cc1 [Indomethacin] (20 µM) | 0.988 | 1 | 1.02 | 1.04 | 0.997 (inactive) | 0.988 (inactive) | 0.981 (inactive) | 1.01 (inactive) | 1.01 (inactive) | 1 (inactive) | 0.989 (inactive) | 0.979 (inactive)
10 | O=C(Nc1ccc([N+](=O)[O-])cc1Cl)c1cc(Cl)ccc1O [Niclosamide] (20 µM) | 0.924 | 1.12 | 1.1 | 0.78 | 0.97 (inactive) | 1.02 (inactive) | 0.887 (inactive) | 1.22 (inactive) | 1.03 (inactive) | 1.31 (active) | 0.992 (inactive) | 0.934 (inactive)
11 | CCOc1ccccc1C(N)=O [Ethenzamide] (20 µM) | 1.07 | 1 | 1.01 | 0.956 | 1.02 (inactive) | 1.1 (inactive) | 1.01 (inactive) | 0.983 (inactive) | 0.985 (inactive) | 0.986 (inactive) | 0.978 (inactive) | 1.03 (inactive)
12 | CC1CNc2c(cccc2S(=O)(=O)N[C@@H](CCCNC(=N)N)C(=O)N2CC[C@@H](C)C[C@@H]2C(=O)O)C1 (stereo partly drawn) [Argatroban] (20 µM) | 1.12 | 0.953 | 1.16 | 0.732 | 0.986 (inactive) | 0.976 (inactive) | 0.987 (inactive) | 0.978 (inactive) | 1.04 (inactive) | 1.01 (inactive) | 1 (inactive) | 0.937 (inactive)
13 | Cc1[nH]c(=O)c(C#N)cc1-c1ccncc1 [Milrinone] (20 µM) | 1.08 | 1.05 | 0.987 | 0.92 | 1.09 (inactive) | 0.997 (inactive) | 1.03 (inactive) | 1.02 (inactive) | 1.07 (inactive) | 0.924 (inactive) | 1.03 (inactive) | 0.996 (inactive)
14 | CC(c1cc2ccccc2s1)N(O)C(N)=O (stereo not drawn) [Zileuton] (20 µM) | 1.11 | 0.91 | 0.978 | 1.01 | 1.06 (inactive) | 0.987 (inactive) | 1.03 (inactive) | 0.86 (inactive) | 1.01 (inactive) | 1 (inactive) | 0.98 (inactive) | 1.07 (inactive)
15 | Cc1ncc([N+](=O)[O-])n1CCO [Metronidazole] (20 µM) | 0.00188 | 1.04 | 1.02 | 0.0847 | 0.975 (inactive) | 0.011 (active) | 0.0917 (active) | 0.94 (inactive) | 1.05 (inactive) | 0.997 (inactive) | 1.1 (inactive) | 0.0796 (active)
16 | O=C1CC2(CCCC2)CC(=O)N1CCCCN1CCN(c2ncccn2)CC1 [Buspirone hydrochloride] (20 µM) | 0.958 | 1.07 | 0.968 | 0.992 | 1.09 (inactive) | 1.05 (inactive) | 1.05 (inactive) | 1.02 (inactive) | 1.01 (inactive) | 1.05 (inactive) | 0.99 (inactive) | 1.05 (inactive)
17 | C=CC1=C(C(=O)O)N2C(=O)[C@@H](NC(=O)/C(=N\O)c3csc(N)n3)[C@H]2SC1 [Cefdinir] (20 µM) | 0 | 0 | 0.757 | 0 | 1.22 (inactive) | 0.0307 (active) | 0.04 (active) | 0.208 (active) | 0.979 (inactive) | 0.77 (inactive) | 1.03 (inactive) | 0.0439 (active)
18 | CCC(=O)OCC(=O)[C@@]1(OC(=O)CC)[C@@H](C)C[C@H]2[C@@H]3CCC4=CC(=O)C=C[C@]4(C)[C@@]3(Cl)[C@@H](O)C[C@@]21C [Beclomethasone dipropionate] (20 µM) | 1.19 | 0.997 | 1.04 | 1.22 | 1 (inactive) | 1.01 (inactive) | 0.937 (inactive) | 0.954 (inactive) | 1.01 (inactive) | 1.02 (inactive) | 0.995 (inactive) | 0.921 (inactive)
19 | CCCN[C@H]1CCc2nc(N)sc2C1 [Pramipexole dihydrochloride] (20 µM) | 0.931 | 0.975 | 1.01 | 1.01 | 1.05 (inactive) | 0.946 (inactive) | 0.974 (inactive) | 0.977 (inactive) | 1.05 (inactive) | 0.98 (inactive) | 1.01 (inactive) | 0.923 (inactive)
20 | CN1CCC[C@@H]1Cc1c[nH]c2ccc(CCS(=O)(=O)c3ccccc3)cc12 [Eletriptan] (20 µM) | 0.866 | 1.04 | 0.965 | 0.979 | 1.05 (inactive) | 1.05 (inactive) | 1.02 (inactive) | 1.08 (inactive) | 0.973 (inactive) | 0.955 (inactive) | 0.994 (inactive) | 1.05 (inactive)
21 | CCCCOc1ccc(OCCCN2CCOCC2)cc1 [Pramoxine hydrochloride] (20 µM) | 1.11 | 0.971 | 1.17 | 0.899 | 0.904 (inactive) | 1.06 (inactive) | 1.01 (inactive) | 0.96 (inactive) | 0.976 (inactive) | 0.97 (inactive) | 1.02 (inactive) | 1.07 (inactive)
22 | Cc1ccc(S(=O)(=O)NCl)cc1 [Chloramine-T hydrate] (20 µM) | 0.97 | 0.978 | 1.11 | 1.07 | 0.912 (inactive) | 0.931 (inactive) | 0.992 (inactive) | 1.01 (inactive) | 1.03 (inactive) | 1.01 (inactive) | 1.02 (inactive) | 0.935 (inactive)
23 | CN(C/C=C/c1ccccc1)Cc1cccc2ccccc12 [Naftifine hydrochloride] (20 µM) | 1.08 | 1.21 | 0.994 | 0.89 | 0.999 (inactive) | 0.99 (inactive) | 0.941 (inactive) | 1.08 (inactive) | 0.996 (inactive) | 1.34 (active) | 0.99 (inactive) | 1.01 (inactive)
24 | OC(CNCC(O)C1CCc2cc(F)ccc2O1)C1CCc2cc(F)ccc2O1 (stereo not drawn) [Nebivolol hydrochloride] (20 µM) | 1.15 | 0.992 | 0.992 | 0.785 | 1.03 (inactive) | 0.94 (inactive) | 0.882 (inactive) | 1.03 (inactive) | 1.01 (inactive) | 0.955 (inactive) | 0.998 (inactive) | 0.879 (inactive)
